# PubChem BioAssay
# The source made the active and inactive calls.
# What was measured:
# [1] = optical density shifts of acrAB sulA E. coli – strain DRC41, OD650, 48 h, E. coli filamentation inducer project, primary screen (AID 1152); details: higher = more signal, called active from +8 up or from −8 down;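 also: E. coli MC1000 strain DRC41 lacking acrAB efflux pump and sulA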
# [2] = probe aLefty1 binding on compound microarray – biochemical, small-molecule microarray, 635/667 nm fluorescence, primary screen (AID 1153); details: higher = more signal;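 also: score merges spot fluorescence with signal-to-noise ratio from the scanned slide images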
# [3] = plasmodial surface anion channel blockers, osmotic lysis – cell-based, P. falciparum Indochina, OD700, 1 h, primary screen (AID 1154); details: P. falciparum Indochina infected RBC osmotic lysis, higher = more signal, called active from +8 up or from −8 down
# [4] = plasmodial surface anion channel blockers, osmotic lysis – cell-based, P. falciparum Indochina, OD700, 2 h, primary screen (AID 1155);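 also: lysis reports solute entry through the parasite surface anion channel PSAC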; details: P. falciparum Indochina infected erythrocytes, higher = more signal, called active from +8 up or from −8 down
# [5] = changes in parasitized red cell lysis, either direction – P. falciparum Indochina, OD700, 3 h, PSAC antagonist project, primary screen (AID 1156); details: P. falciparum-infected erythrocytes, osmotic lysis, higher = more signal, called active from +8 up or from −8 down
# [6] = plasmodial surface anion channel blockers, osmotic lysis – cell-based, P. falciparum Indochina, OD700, 18 h, primary screen (AID 1157); details: P. falciparum Indochina infected erythrocytes, osmotic lysis OD700, 18 h; higher = more signal, called active from +8 up or from −8 down
# [7] = S6 kinase pathway phospho-S6 level changes – cell-based, A549, cytoblot, luminescence, serum-stimulated, primary screen (AID 1158); details: 5 h, higher = more signal;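 also: serum-stimulated A549 lung adenocarcinoma cells; signal is phosphorylated S6 detected by cytoblot immunostaining with HRP secondary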
# [8] = target: NADPH oxidase 2 (Homo sapiens) (UniProt P04839); assay: compounds shifting NOX2 Amplex Red fluorescence – cell-based, HEK293-NOX2, PMA-stimulated, NOX inhibitor project, primary screen (AID 1159); details: 45 min, higher = more signal, called active from +8 up or from −8 down; also: test concentration not given here
# [9] = target: NADPH oxidase 4 (Homo sapiens) (UniProt Q9NPH5); assay: compounds shifting NOX4 Amplex Red fluorescence – cell-based, HEK293-NOX4, tetracycline-induced, NOX inhibitor project, primary screen (AID 1160); details: HEK293-NOX4, Amplex Red H2O2 fluorescence, 45 min; higher = more signal, called active from +8 up or from −8 down
# [10] = target: NADPH oxidase 5 (Homo sapiens) (UniProt Q96PH1); assay: compounds shifting NOX5 Amplex Red fluorescence – cell-based, HEK293-NOX5, NOX inhibitor project, primary screen (AID 1161); details: HEK293-NOX5, ionomycin, 45 min, higher = more signal
# [11] = compound effects on lung adenocarcinoma cell viability – A549, calcein-AM fluorescence, 48 h, basal, profiling panel (AID 1162); details: higher = more signal; also: test concentration not given here
# [12] = compound effects on differentiated 3T3-L1 adipocyte viability – cell-based, 3T3-L1 adipocytes, calcein-AM fluorescence, 48 h, basal, profiling panel (AID 1163); details: 3T3-L1 adipocytes viability, higher = more signal; also: test concentration not given here
# [13] = compound effects on hepatocellular carcinoma cell viability – HepG2, calcein-AM fluorescence, 48 h, basal, profiling panel (AID 1164); details: higher = more signal; also: test concentration not given here
# [14] = compound effects on multiple myeloma cell viability – MM1S, calcein-AM fluorescence, 48 h, basal, profiling panel (AID 1165); details: higher = more signal;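 also: viability of MM1S multiple myeloma cells under basal unstimulated conditions; test concentration not given here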
# [15] = calcein-AM signal in unstimulated myeloma cells – cell-based, calcein-AM fluorescence, 48 h, PK04 Diversity Set, profiling panel (AID 1166); details: RPMI8226 myeloma viability, higher = more signal;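 also: cells grown under basal conditions without added stimulus; test concentration not given here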
# [16] = JC-1 mitochondrial signal, unstimulated HepG2 cells – cell-based, JC-1 fluorescence, 24 h, 100 nL compound, profiling panel (AID 1167); details: HepG2 mitochondrial potential, higher = more signal; also: test concentration not given here
# [17] = JC-1 mitochondrial signal, unstimulated adipocytes – cell-based, JC-1 fluorescence, 3T3-L1 adipocytes, 24 h, 100 nL compound, profiling panel (AID 1168); details: JC-1 mitochondrial fluorescence, higher = more signal, called active from +8 up or from −8 down; also: test concentration not given here
# [18] = JC-1 mitochondrial signal, unstimulated myeloma cells – cell-based, JC-1 fluorescence, RPMI8226, 24 h, 100 nL compound, profiling panel (AID 1169); details: JC-1 mitochondrial potential fluorescence, higher = more signal; also: test concentration not given here
# [19] = JC-1 mitochondrial signal, unstimulated MM1S myeloma – cell-based, JC-1 fluorescence, 24 h, 100 nL compound, profiling panel (AID 1170); details: MM1S mitochondrial potential, higher = more signal; also: test concentration not given here
# [20] = resazurin metabolic signal in A549 cells – cell-based, resazurin fluorescence, 24 h, PK04 Diversity Set, profiling panel (AID 1171); details: A549 viability, higher = more signal, called active from +8 up or from −8 down; also: test concentration not given here
# Chain of NADPH oxidase 2 (Homo sapiens) (P04839 whole entry, looked up): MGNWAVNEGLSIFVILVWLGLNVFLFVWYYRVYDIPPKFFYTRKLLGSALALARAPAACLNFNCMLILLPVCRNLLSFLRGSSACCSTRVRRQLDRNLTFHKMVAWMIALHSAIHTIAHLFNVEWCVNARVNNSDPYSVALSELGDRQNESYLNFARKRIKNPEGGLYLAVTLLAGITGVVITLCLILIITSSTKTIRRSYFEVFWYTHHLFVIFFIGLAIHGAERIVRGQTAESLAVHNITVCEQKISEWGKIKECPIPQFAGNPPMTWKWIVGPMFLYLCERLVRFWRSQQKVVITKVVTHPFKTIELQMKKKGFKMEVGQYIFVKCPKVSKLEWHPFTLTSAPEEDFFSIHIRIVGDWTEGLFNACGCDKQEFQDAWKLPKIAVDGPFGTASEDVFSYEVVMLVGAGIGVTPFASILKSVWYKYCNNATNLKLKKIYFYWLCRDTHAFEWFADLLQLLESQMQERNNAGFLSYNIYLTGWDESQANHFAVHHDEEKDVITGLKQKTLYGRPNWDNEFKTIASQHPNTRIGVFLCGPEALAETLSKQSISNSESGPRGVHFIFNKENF
# Chain of NADPH oxidase 5 (Homo sapiens) (Q96PH1 whole entry, looked up): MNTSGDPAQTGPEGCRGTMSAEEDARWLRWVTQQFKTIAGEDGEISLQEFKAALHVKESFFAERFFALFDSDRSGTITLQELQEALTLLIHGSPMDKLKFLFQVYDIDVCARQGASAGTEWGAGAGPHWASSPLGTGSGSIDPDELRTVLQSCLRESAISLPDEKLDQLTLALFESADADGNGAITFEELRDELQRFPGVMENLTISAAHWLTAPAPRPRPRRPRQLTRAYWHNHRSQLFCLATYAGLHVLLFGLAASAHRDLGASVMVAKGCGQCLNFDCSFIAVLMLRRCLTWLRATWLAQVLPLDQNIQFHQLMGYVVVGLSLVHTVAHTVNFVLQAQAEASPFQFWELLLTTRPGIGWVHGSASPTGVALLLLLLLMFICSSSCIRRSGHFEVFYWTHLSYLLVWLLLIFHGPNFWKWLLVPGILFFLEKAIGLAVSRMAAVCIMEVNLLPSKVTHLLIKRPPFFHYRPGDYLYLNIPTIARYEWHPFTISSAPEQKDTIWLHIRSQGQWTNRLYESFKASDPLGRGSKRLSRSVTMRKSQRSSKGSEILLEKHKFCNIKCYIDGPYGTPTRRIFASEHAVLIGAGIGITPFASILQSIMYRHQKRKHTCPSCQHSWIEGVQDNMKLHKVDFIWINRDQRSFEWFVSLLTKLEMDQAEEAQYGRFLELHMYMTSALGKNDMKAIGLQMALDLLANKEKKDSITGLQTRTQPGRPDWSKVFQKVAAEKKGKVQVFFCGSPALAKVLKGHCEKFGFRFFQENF
# Chain of NADPH oxidase 4 (Homo sapiens) (Q9NPH5 whole entry, looked up): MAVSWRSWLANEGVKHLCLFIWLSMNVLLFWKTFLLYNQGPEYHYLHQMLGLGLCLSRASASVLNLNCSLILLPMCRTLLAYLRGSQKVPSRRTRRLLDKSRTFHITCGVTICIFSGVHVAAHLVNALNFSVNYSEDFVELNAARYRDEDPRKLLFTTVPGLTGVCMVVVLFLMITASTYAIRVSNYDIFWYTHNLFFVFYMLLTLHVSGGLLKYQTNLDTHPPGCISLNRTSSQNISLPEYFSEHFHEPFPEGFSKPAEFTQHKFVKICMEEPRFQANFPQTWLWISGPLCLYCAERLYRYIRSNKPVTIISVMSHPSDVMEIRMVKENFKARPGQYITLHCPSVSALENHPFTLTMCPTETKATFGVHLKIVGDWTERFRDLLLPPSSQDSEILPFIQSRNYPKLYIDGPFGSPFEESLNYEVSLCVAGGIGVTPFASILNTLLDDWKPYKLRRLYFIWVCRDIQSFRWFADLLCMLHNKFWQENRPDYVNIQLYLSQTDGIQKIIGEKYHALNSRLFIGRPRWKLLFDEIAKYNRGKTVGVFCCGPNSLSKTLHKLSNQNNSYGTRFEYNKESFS
Compound,z-score [1],composite z-score [2],z-score [3],z-score [4],z-score [5],z-score [6],z-score [7],z-score [8],z-score [9],z-score [10],z-score [11],z-score [12],z-score [13],z-score [14],z-score [15],z-score [16],z-score [17],z-score [18],z-score [19],z-score [20]
COCCOC(=O)N1C(=O)[C@@]2(c3cc(C#CC4(O)CCCCCC4)ccc31)[C@H](C(=O)N1CCN(c3ncccn3)CC1)[C@H]1C(=O)O[C@H](c3ccccc3)[C@H](c3ccccc3)N1[C@@H]2c1ccccc1OCCO,-0.53 (inactive),0.487,1.57 (inactive),0.276 (inactive),0.547 (inactive),0.384 (inactive),-0.21,1.82 (inactive),-0.726 (inactive),1.31,-0.118,0.481,-0.594,-0.483,-1.98,-0.151,0.909 (inactive),-0.288,-0.589,-0.0171 (inactive)
Cc1ccc(S[C@]2(C(=O)NCC(C)C)CC(=O)N(C3Cc4ccccc4C3)[C@@H]2c2ccc(CO)cc2I)cc1,-0.715 (inactive),-0.192,2.92 (inactive),0.768 (inactive),0.708 (inactive),0.475 (inactive),-0.447,1.25 (inactive),0.0492 (inactive),1.47,0.168,-0.492,-0.455,-2.37,-2.6,-0.534,-0.233 (inactive),-0.107,-1.76,-0.105 (inactive)
COCCOC(=O)N1C(=O)[C@@]2(c3cc(C#CCNC(N)=O)ccc31)[C@H](c1ccc(OCCO)cc1)N1[C@H](c3ccccc3)[C@H](c3ccccc3)OC(=O)[C@H]1[C@@H]2C(=O)NC[C@H](O)c1ccccc1,0.402 (inactive),0.119,1.65 (inactive),1.1 (inactive),0.624 (inactive),0.457 (inactive),-0.144,2.22 (inactive),1.06 (inactive),-0.137,-1.31,0.494,-0.542,-0.193,-0.158,-1.49,0.17 (inactive),0.235,-0.391,0.32 (inactive)
O=C1C2C=CC(C(O)c3ccc4c(c3)OCO4)N(Nc3ccccc3)C2C(=O)N1c1ccccc1 (stereo not given),-1.27 (inactive),0.065,0.805 (inactive),0.384 (inactive),1.15 (inactive),1.39 (inactive),-0.777,-0.279 (inactive),0.756 (inactive),-1.12,-0.587,-0.756,-0.634,-0.427,0.0871,-1.47,-1.19 (inactive),0.558,-0.636,0.773 (inactive)
C=CC[C@H](OC(=O)Nc1ccc(SC)cc1)c1ccc(OCCO)cc1,-0.393 (inactive),-0.0987,31 (active),17.3 (active),3.54 (inactive),1.58 (inactive),-0.161,-1.96 (inactive),-0.438 (inactive),-1.34,-0.542,-0.228,-0.91,-0.75,0.329,-1.68,-0.313 (inactive),-0.309,-0.227,0.631 (inactive)
C=C(C(=O)CC[C@@H](OC(=O)c1ccccc1-c1ccccc1C(=O)O)c1ccccc1OCCO)C(C)C,0.0884 (inactive),0.15,4.57 (inactive),0.769 (inactive),1.56 (inactive),0.232 (inactive),0.689,-0.518 (inactive),-0.798 (inactive),-1.48,-0.0081,0.707,-0.188,-2.67,-1.92,-1.1,0.758 (inactive),0.0612,-0.281,0.63 (inactive)
COc1cc2c(cc1O)C(c1ccc(CN3CCCC3)cc1)N(C)CC2 (stereo not given),0.309 (inactive),-0.446,0.0334 (inactive),-0.0719 (inactive),0.247 (inactive),0.0339 (inactive),-0.364,-1.63 (inactive),-1.46 (inactive),-1.22,0.105,-0.582,0.339,0.752,0.0578,0.224,0.585 (inactive),0.224,-0.699,-1.18 (inactive)
C[C@]1(C(=O)NCC(F)(F)F)c2ccccc2C(=O)N(Cc2ccccc2)[C@H]1c1ccc(CO)cc1,0.588 (inactive),0.382,2.28 (inactive),0.0336 (inactive),-0.201 (inactive),-0.162 (inactive),-0.617,-0.0434 (inactive),0.431 (inactive),0.17,-0.431,-0.2,0.57,-0.503,0.514,1.97,0.113 (inactive),0.824,-1.07,0.0906 (inactive)
C=C(/C(=C/C[C@@H](OC(C)=O)c1ccc(CO)o1)c1cc(C(=O)OC)ccc1OC)C(C)C,0.225 (inactive),-0.0536,4.3 (inactive),0.758 (inactive),1.35 (inactive),0.479 (inactive),-0.0642,-0.169 (inactive),-0.673 (inactive),-0.988,1.62,-0.634,0.377,-0.998,0.0028,-0.241,-0.298 (inactive),-0.544,-1.2,-0.0571 (inactive)
